# In PubChem BioAssay (NCI):
# The panel holds about 83,000 compounds, 20% with a hit somewhere; the sample as a whole holds those more often.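 Growth was measured after 48 h exposure to one concentration of compound in 96-well plates. Values under 10 count as active.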 Values without a mark were called inactive. Active and inactive are the calls of the source.
# Tested on: HL-60(TB) leukemia
# Experiment: NCI-60 one-dose screen, 48 h (100 = growth as untreated, 0 = no growth, -100 = all killed)
# Conditions: 10 µM unless noted
row,SMILES,growth
1,Cn1cc(-c2nonc2-c2cn(C)c3ccc(F)cc23)c2ccccc21,-24.3% (active)
2,Nc1ncnc2c1N=C(c1ccc(F)cc1)CC(c1cccc(Nc3ccnc4cc(Cl)ccc34)c1)N2 (stereo not given),83.6%
3,Cc1cc2cn3c4ccc(O)cc4[nH]c(=O)c3c2cc1C,-51.9% (active)
4,COC(=O)[C@]12CC[C@@H](C)[C@H](C)[C@@H]1C1=CC[C@@H]3[C@@]4(C)C(c5ncon5)=C[C@@](C)(CO)C4=CC[C@@]3(C)[C@]1(C)CC2,-33.9% (active)
5,CC(C)Cn1cnc2c(NCn3nc(-c4cc(Cl)cc(Cl)c4Cl)n(/N=C/c4ccc(Cl)cc4)c3=S)nc3ccccc3c21,93.3%
6,COc1cc2nc(Cl)nc(Nc3cccc(C(=O)/C=C/c4ccc(F)cc4)c3)c2cc1OC,62.1%
7,O=C(O)/C=C\C(=O)Nc1cccc2ccccc12,56.7%
8,C[C@@H]1CN(c2cnc(C(=O)Nc3cc(F)cc4cccnc34)cn2)C[C@H](C)N1,82.4%
9,CC(C)(C)c1nn(-c2ccccc2)c2c1CC1(CN2Cc2ccc3c(c2)OCO3)C(=O)c2ccccc2C1=O,102%
10,Cn1cc(-c2nc(-c3c[nH]c4ccncc34)cs2)c2cc(Br)ccc21,-61.4% (active)
11,COc1ccc(-c2nn(-c3cccc(NC(=O)Nc4cc(C(F)(F)F)cc(C(F)(F)F)c4)c3)cc2-c2ccncc2)cc1Cl,-25.4% (active)
12,COc1ccc(C2CC(c3ccc(-c4ccccc4)cc3)=NN2c2ccc(S(N)(=O)=O)cc2)cc1 (stereo not given),69.4%
13,C=CCNc1ccc2c3c(cccc13)C(=O)N(N1C(=O)c3cccc4cccc(c34)C1=O)C2=O,102%
14,COC(=O)c1ccc2[nH]c(O)c(C(=Nc3ccc(N(C)C(=O)CN4CCN(C)CC4)cc3)c3ccc(N)cc3)c2c1,110%
15,O=c1ccccc(-c2ccc(Br)cc2)c1O,-35.9% (active)
16,CCCSc1nc(N)nc2nc[nH]c12,74.6%
17,N#Cc1cccc(OCc2nc(N)nc(N)c2-c2ccc(Cl)c(Cl)c2)c1,29.8%
18,CC(=O)c1c(OCC#N)ccc2c(C)cc(=O)oc12,81.6%
19,COc1cc(C2=NN(c3ccccc3)C(c3cccc(Nc4ccnc5cc(C(F)(F)F)ccc45)c3)C2)cc(OC)c1OC (stereo not given),94.8%
20,O=C(CSc1ncccc1C(=O)O)Nc1ccc(Oc2ccccc2)cc1,87.5%

row,SMILES,growth
1,O=CN1N=C(c2ccc(F)cc2)CC1c1cccc(Nc2ccnc3cc(C(F)(F)F)ccc23)c1 (stereo not given),8.69% (active)
2,COc1ccc(-c2nc(SCC(C)C)nc(Nc3ccccc3)c2C#N)cc1,88.6%
3,CCN(CC)CCOC(=O)N1c2ccccc2Sc2ccccc21,88.1%
4,CC(C)OC(C(=O)O)c1ccccc1 (stereo not given),129%
5,COC1C(O)CC(OC2CC(OC3CC(O[C@@H]4C(=O)c5c(cc6cc(OC7CC(OC8CC(O)C(O)C(C)O8)C(O)C(C)O7)c(C)c(O)c6c5O)CC4[C@H](OC)C(=O)O)OC(C)C3O)OC(C)C2O)OC1C (stereo not given in full),60.5%
6,CCOC(=O)c1cnn2c(-c3ccc(Cl)cc3)nc(NCc3ccccc3)nc12,82.7%
7,Cc1ccc(OC2=C(C#N)C(=N)N3C(=NN2)Sc2c(C)ccc(C)c23)cc1,109%
8,CCCCC1COc2cccc3c(SCC(=O)N(C)c4cccc5ccccc45)cc[n+]1c23 (stereo not given),89.8%
9,O=C(Nc1ccncc1)C(=O)c1cn(S(=O)(=O)c2ccccc2F)c2ccccc12,12.7%
10,O=S(c1ccccc1)c1ccc2nnnn2n1 (stereo not given),42.5%
11,COc1ccc(NC(=O)CSc2nc(C)c(C(C)=O)n2-c2ccc([N+](=O)[O-])cc2)cc1,121%
12,COc1ccc2nc3cc(Cl)ccc3c(NCCNCC(C)O)c2c1 (stereo not given),21.8%
13,CCCCOC(=O)C1OC(Oc2ccc3c(C)cc(=O)oc3c2)[C@@H](OC(C)=O)C(OC(C)=O)C1OC(C)=O (stereo not given in full),102%
14,Oc1ccc(CCC2CCNc3ccccc32)cc1 (stereo not given),86.9%
15,N=C(N)c1ccc(-c2ccc(-c3ccc(F)cc3)s2)cc1,-56.1% (active)
16,COc1cc(/C=N/NC(=O)c2ccc(C)nc2)cc(OC)c1OC,56%
17,Fc1ccc(Nc2nnc(-c3ccc(Cl)cc3)o2)cc1,91.4%
18,Cc1ccc(-c2nn(Cc3cn(-c4cc(C)nc5ccccc45)nn3)c3ncnc(N)c23)cc1,83.1%
19,CC(=O)O[C@@H]1CC2C(C)(C)CCCC2(C)C2=C1C(=O)C(C(C)C)=CC2=O (stereo not given in full),1.18% (active)
20,C[C@H]1C[C@@H](n2cnc3c(N)nccc32)[C@H](O)[C@@H]1O,80.5%
